CtBP-E1A inh: qHTS Assay for Inhibitors of the CtBP/E1A Interaction | CtBP / adenovirus E1A interaction (AlphaScreen) | AlphaScreen GST-E1A/His-CtBP binding, 1536-well; stronger effect = lower value | activity change, % (test concentration not listed) | actives 0.49% (n = 340,000) | AID 651724, 2012; in the data active means activity change below about -65%; inconclusive means mostly about -30% to -63%
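Homogeneous bead-based format: GST-tagged E1A captured on glutathione donor beads, His-tagged CtBP on nickel acceptor beads; compounds precede bead addition by 2 h at 37 °C.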
p53 reactivator: qHTS assay for re-activators of p53 using a Luc reporter. actives 0.063% (n = 320,000). H1299 p53-A138V BP100-luciferase reporter, luminescence, 24 h. Potency, µM (series often up to 92.2 µM), usual class: activators; further: nearly all actives have a fitted effect of over 45% in size
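p53-null H1299 cells stably carrying temperature-sensitive p53-A138V and a BP100-luciferase reporter were pinned with compounds (4-point, 1:5 series) and held 24 hrs at 37 deg C. Luminescence was read 10 min after detection reagent.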
RORg inh: qHTS for inhibitors of ROR gamma transcriptional activity | Potency, µM (titrated, usually from 53.6 µM), usual class: inhibitors | Drosophila S2 Gal4-RORgamma UAS-luciferase reporter, 20 h | actives 5.4% (n = 310,000) | Nuclear receptor ROR-gamma (Mus musculus), P51450 | AID 2551, 2010; further: nearly all actives have a fitted effect of over 60% in size
Target sequence (P51450 whole entry, looked up, the tested form may be a part): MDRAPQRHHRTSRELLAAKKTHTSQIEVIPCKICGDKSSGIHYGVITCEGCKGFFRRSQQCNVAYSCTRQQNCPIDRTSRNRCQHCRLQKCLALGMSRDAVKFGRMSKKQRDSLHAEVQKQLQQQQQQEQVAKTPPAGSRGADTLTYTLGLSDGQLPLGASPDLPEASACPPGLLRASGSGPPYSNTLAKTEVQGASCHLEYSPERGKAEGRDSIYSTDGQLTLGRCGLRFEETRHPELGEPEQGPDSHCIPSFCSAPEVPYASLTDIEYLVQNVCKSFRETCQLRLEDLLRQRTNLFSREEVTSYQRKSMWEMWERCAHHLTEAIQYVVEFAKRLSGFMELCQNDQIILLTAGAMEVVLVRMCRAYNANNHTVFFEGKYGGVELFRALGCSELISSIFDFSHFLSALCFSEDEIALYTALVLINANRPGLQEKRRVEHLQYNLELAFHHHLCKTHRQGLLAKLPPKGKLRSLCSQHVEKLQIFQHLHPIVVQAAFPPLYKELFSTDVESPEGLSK
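Luminescence from a UAS-regulated Photinus luciferase reporter in stably transfected Drosophila Schneider cells is measured; decreased signal marks ROR gamma inhibition. Fusion expression is induced by 700 uM copper sulfate for 20 hr.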
Gal4-VP16 FLuc: VP16 counterscreen qHTS for inhibitors of ROR gamma transcriptional activity. actives 3.5% (n = 310,000). Drosophila S2 Gal4-VP16 UAS-luciferase, luminescence, 20 h. Potency, µM (doses to about 53.6 µM), usual class: inhibitors. AID 2546, 2010;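 further: Gal4-VP16 expression switched on by copper sulfate through the metallothionein promoter; nearly all actives have a fitted effect of over 50% in size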
Six1-Eya2 blk: qHTS Assay for Inhibitors of the Six1/Eya2 Interaction; actives 0.56% (n = 360,000); activity change, % (concentration not given with the values); Homeobox protein SIX1 (Homo sapiens) + Protein phosphatase EYA2 (Homo sapiens), …; AlphaScreen GST-Six1/His-Eya2 binding, biochemical; stronger effect = lower value; in the data active means activity change below about -65%; inconclusive means mostly about -30% to -63%
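AlphaScreen luminescence read after one hour at 37 °C in darkness. Pin-transferred compounds met GST-Six1 and His-Eya2 protein (5X stock 250 nM/500 nM) plus glutathione donor and Ni-chelate acceptor beads (5X, 50 ug/mL).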
A number is an active result; 0 = inactive; ? = inconclusive; - = no result given; [ ] = another dose, or the depositor's remark. Sampled rows, rich in hits. Any-hit rate of the full collection: about 5.4%. Unless noted, the call rests on the fitted dose curve; in most records, active means well fitted curve in the direction sought with a large enough effect; inconclusive means small, poorly fitted or top-dose-only effect, or another doubt; inactive means no such curve, though single readings can be large; an effect the other way counts as inactive or inconclusive.

SMILES	CtBP-E1A inh	p53 reactivator	RORg inh	Gal4-VP16 FLuc	Six1-Eya2 blk
CCN(CC)CCOC(=O)C12CC3CC(CC(C3)C1)C2	0	0	5.01µM	0	0
COc1c(Cl)cc(Cl)cc1/C=N/NC(=O)c1nnn(-c2nonc2N)c1CN1CCC(C)CC1	0	0	0	0	0
C[C@@H]1CC2OC(=O)[C@@]3(C)C(=O)CC[C@@](C)(C23)[C@@]1(O)CCc1ccoc1 (some centres not stated)	0	0	0	0	0
C=C(C)CNC(=S)N/N=C\c1ccc2c(c1)OCO2	0	0	0	0	0
Cc1nn(-c2ccccc2)cc1/C=N/O	0	?	?	0	0
Oc1ccc(O)c(-c2cnns2)c1	0	0	3.2µM	?	0
CCOc1c(Cl)cc(CNCC(C)C)cc1OC	0	0	0	0	0
Cc1ccc(C(=O)CCS(=O)(=O)c2ccc(Br)cc2)cc1	0	0	0	?	0
OCC#Cc1ncc(C(F)(F)F)cc1Cl	0	0	?	12.6µM	0
CN(Cc1ccccc1)S(=O)(=O)c1ccc(NC(=S)NC(=O)C(C)(C)C)cc1	0	0	12.6µM	?	0
COc1ccc(C(=O)/C(Br)=C/C(=O)O)cc1	-	-	?	0	-
COCCCNC(=O)c1ccc2c(=O)n(Cc3ccc(Cl)cc3)c(=S)[nH]c2c1	-	0	17.8µM	?	0
COc1ccc(C2=CC(=O)N(Nc3ccccc3)C2=O)cc1	0	0	?	11.2µM	0
COc1ccc(C(=O)Nc2sc(C(=O)N(C)C)c(C)c2C#N)cc1[N+](=O)[O-]	0	0	?	16µM	0
CC(C)c1ccc(OCc2ccc(C(=O)O)o2)cc1	0	0	2.8µM	?	0
CCCCNC(=O)c1ccc(Cn2c(=S)[nH]c3c([nH]c4ccc(OC)cc43)c2=O)cc1	0	0	12.6µM	17.8µM	0
O=C(Nc1ccc(O)c(-c2nc3ccccc3o2)c1)C1(c2ccccc2)CCCC1	0	0	5.6µM	8.9µM	0
O=C(N/N=C/c1ccc(Br)s1)c1ccccn1	0	?	?	3.98µM	?
CCN(CC)CCCNC1=C(Cl)C(=O)c2ccccc2C1=O	0	0	7.9µM	?	0
CCOc1ccccc1Nc1nc(-c2sc(C)nc2C)cs1	0	0	8.9µM	?	0
c1ccc(CSc2ccc(-c3ccccn3)nn2)cc1	?	?	7.9µM	0	-91
CC(=O)NCCNc1ncnc2ccc(-c3ccc(C(=O)N(C)C)cc3)cc12	-	-	0	0	-
O=C(O)C1Nc2c(O)cc(Cl)c([N+](=O)[O-])c2C2C=CCC12 (configuration not stated)	-	0	10µM	0	?
CC1(C)CC(=O)C=C(c2ccc3c(c2)OCO3)C1	0	-	-	-	0
CCc1nnc(SCC(=O)Nc2ccccc2)n1CC1CCCO1 (configuration not stated)	0	0	0	0	0
SMILES	CtBP-E1A inh	p53 reactivator	RORg inh	Gal4-VP16 FLuc	Six1-Eya2 blk
CC(C)(C)S(=O)(=O)c1ccc2nc3c(n2c1)CCCC3	0	0	0	0	0
CC(C)CCC[C@@H](C)[C@@H]1CC[C@H]2C3=CC=C4CC(O)CC[C@]4(C)[C@H]3CC[C@@]21C (some centres not stated)	-	-	0	?	-
O=C(N/N=C/c1ccc(N2CCOCC2)o1)c1cccc(F)c1	0	?	11µM	13µM	0
Cc1cc(=O)oc2c(C(=O)/C=C/c3ccccc3)c(O)ccc12	0	0	0	0	0
Cc1ccc(S(=O)(=O)/N=C(\N)Nc2nc(C)c3cc(C)c(C)cc3n2)cc1	0	0	0	0	0
C=CCCCC	-	-	0	0	-
CCOC(=O)N1CCN(C(=O)CSCC(=O)Nc2nc(-c3ccc(OC)cc3)cs2)CC1	0	0	0	0	0
O=C(NC(=S)NC1CCCC1)c1ccccc1	0	?	7.08µM	10µM	0
Cc1ccc(-n2c(-c3ccccc3)c[n+]3c2CCC3)cc1	0	0	?	?	0
O=C(NCc1cc([N+](=O)[O-])ccc1O)c1cccnc1Sc1ccc(Cl)cc1	0	?	0	0	?
O=C1CC(c2ccccc2)c2cc(O)ccc2O1 (configuration not stated)	0	0	11µM	0	0
COc1ccccc1N1CCN(C2=Nc3cccc4cccc2c34)CC1	?	?	16µM	?	?
O=C(NC(=S)NC1CCCC1)c1ccccc1Br	0	0	4.47µM	?	0
Cc1ccccc1NC(=O)c1nc(S(C)(=O)=O)ncc1Cl	-	0	6.31µM	3.16µM	0
O=C(c1ccc2c(=O)n(Cc3ccccc3Cl)c(=S)[nH]c2c1)N1CCCC1	0	0	11.2µM	?	0
CCn1c(-c2ccccc2)c(C(=O)CCl)c2ccccc21	-	0	11.2µM	?	0
Cc1ccc(NC(=O)C2=C(c3ccccc3)S(=O)(=O)CCS2(=O)=O)cc1	0	0	0.631µM	5.01µM	?
COc1ccccc1N1CCN(C(=O)CCCCCn2c(=S)[nH]c3cc4c(cc3c2=O)OCO4)CC1	0	-	-	-	0
Cc1c(C(=O)N/N=C/C(C)C)[nH]c2c([N+](=O)[O-])cccc12	0	0	2.24µM	0	0
C=C1CCN(CC(=O)OC)S(=O)(=O)c2ccccc21	0	0	0	0	0
C#CCN(Cc1ccccc1)S(=O)(=O)C=C	0	?	-	-	0
COc1ccc(C(=O)N/N=C/c2ccc(N3CCOCC3)o2)cc1OC	0	0	?	0	0
S=C(NCc1cccs1)Nc1ccccc1	0	0	10µM	?	0
O=C(NCc1ccc2c(c1)OCO2)C(=O)NCC1OCCCN1S(=O)(=O)c1ccccc1 (configuration not stated)	0	-	-	-	0
COC(=O)CNc1c(-c2ccccc2)nc2ccc(Br)cn12	0	?	0	0	0
CCC(=O)NC(c1ccc(OC)c(OC)c1)c1cc(Cl)c2cccnc2c1O (configuration not stated)	-85	0	0	0	-82
CC(C)NC(=S)NCc1cccs1	0	0	?	0	0
COCCNC(=O)C1(C)CCCN(C(=O)CCc2ccccc2)C1 (configuration not stated)	0	-	-	-	0
CNC(=O)c1c(NC(=O)c2ccc(S(=O)(=O)N3CCCCC3)cc2)sc2c1CCN(C(C)C)C2	0	0	0	0	0

High-throughput results (PubChem)
